Laboratory results from PubChem BioAssay (NCATS).
Inconclusive results are not listed. Calls of active or inactive are those of the source. The call rests on the fitted dose curve; in most records, active means well fitted cell-killing curve with a large enough effect; inconclusive means small, poorly fitted or top-dose-only effect; inactive means flat fitted curve, though single readings scatter.

Assays:
[1] = Cell Viability - LYMP2-017 (AID 972); further: series mostly up to about 92 µM; nearly all actives have a fitted effect of over 55% in size
Procedure, shortened: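 Human lymphoblastoid cells (2500/well) were seeded in complete medium, held 5 hr at 37 C, then exposed to compounds for 24 hr at 37 C. Intracellular ATP was read by CellTiter-Glo luminescence after 30 min at room temperature, with AC50 values from Hill-equation fits.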

[2] = Cell Viability - LYMP2-021 (AID 974);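 further: compound exposure lasts 24 hours at 37 °C; nearly all actives have a fitted effect of over 55% in size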
Procedure, shortened: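 Human lymphoblastoid cells (2500/well) were preincubated 5 hr at 37 C, then exposed to compounds for 24 hr at 37 C in complete medium. Intracellular ATP was read by CellTiter-Glo luminescence; AC50 came from Hill-equation fits of concentration-response data.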

[3] = Cell Viability - LYMP2-023 (AID 975);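 further: cellular ATP measured by luciferase luminescence as viability proxy; series mostly up to about 92 µM; nearly all actives have a fitted effect of over 55% in size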
Procedure, shortened: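 Human lymphoblastoid cells (2500/well) were preincubated 5 hr at 37 C, then exposed to compounds for 24 hr at 37 C in complete medium. Cellular ATP was read by CellTiter-Glo luminescence, and AC50 came from Hill-equation fits.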

[4] = Cell Viability - LYMP2-025 (AID 976); further: series mostly up to about 92 µM
Procedure, shortened: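 Human lymphoblastoid LYMP2-025 cells (2500/well) were pre-incubated 5 hr at 37 C, then treated with compounds for 24 hr at 37 C in complete medium. Viability was read as intracellular ATP by CellTiter-Glo luminescence; AC50 from Hill fits.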

[5] = Cell Viability - LYMP2-002 (AID 977); further: series mostly up to about 92 µM
Procedure, shortened: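 Luminescent ATP readout (CellTiter-Glo, 30 min room temperature) after 24 h compound exposure at 37 C of a human lymphoblastoid line, 2500 cells/well. AC50 values derived by standard Hill fitting of qHTS concentration-response data.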

[6] = Cell Viability - LYMP2-006 (AID 978); further: series mostly up to about 92 µM; nearly all actives have a fitted effect of over 60% in size
Procedure, shortened: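 Concentration-dependent loss of intracellular ATP in a human lymphoblastoid line after 24 hr treatment at 37 C was measured by CellTiter-Glo luminescence, with AC50 values obtained from standard Hill-equation modelling.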

[7] = Cell Viability - LYMP2-007 (AID 979);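 further: cells exposed to compound for 24 h before reading; nearly all actives have a fitted effect of over 60% in size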
Procedure, shortened: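 Human lymphoblastoid cells (2500/well) were plated in complete medium, incubated 5 hr at 37 C, then exposed to compounds for 24 hr at 37 C. Intracellular ATP was read by CellTiter-Glo luminescence after 30 min at room temperature; AC50 from Hill fits.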

[8] = Cell Viability - LYMP2-008 (AID 980); further: nearly all actives have a fitted effect of over 60% in size
Procedure, shortened: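 Human lymphoblastoid cells (2500/well) were plated, held 5 hr at 37 C, then exposed to compounds for 24 hr at 37 C in complete medium. Intracellular ATP was read by CellTiter-Glo luminescence; AC50 from Hill-fitted concentration-response.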

[9] = Cell Viability - LYMP2-010 (AID 981); further: nearly all actives have a fitted effect of over 55% in size
Procedure, shortened: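 Human lymphoblastoid LYMP2-010 cells (2500/well) were preincubated 5 hr at 37 C, then exposed to compounds for 24 hr at 37 C in complete medium. Intracellular ATP was measured by CellTiter-Glo luminescence after 30 min at room temperature; AC50 from Hill-fitted concentration-response.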

[10] = Cell Viability - LYMP2-012 (AID 982)
[11] = Cell Viability - LYMP2-014 (AID 983); further: series mostly up to about 92 µM; nearly all actives have a fitted effect of over 50% in size
Procedure, shortened: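 Human lymphoblastoid cells (2500/well) were pre-incubated 5 hr at 37 C, then exposed to compounds in complete medium for 24 hr at 37 C. Intracellular ATP was read by CellTiter-Glo luminescence after 30 min at room temperature; AC50 from Hill fits.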

[12] = Cell Viability - LYMP2-016 (AID 984); further: nearly all actives have a fitted effect of over 55% in size
Procedure, shortened: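 Acute toxicity in a Coriell human lymphoblastoid line is scored as loss of intracellular ATP over 24 h of treatment in complete medium. CellTiter-Glo signal is fitted across concentrations with the Hill equation to give AC50.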

[13] = Cell Viability - LYMP2-018 (AID 985);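 further: compound exposure lasted 24 hr at 37 °C; nearly all actives have a fitted effect of over 50% in size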
Procedure, shortened: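 Human lymphoblastoid cells (2500/well) were pre-incubated 5 hr at 37 C, then exposed to compounds for 24 hr at 37 C in complete medium. Viability was read as intracellular ATP by CellTiter-Glo luminescence; AC50 values came from Hill-equation fits.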

[14] = Cell Viability - LYMP2-020 (AID 986)
Procedure, shortened: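 Human lymphoblastoid cells, 2500/well, were pre-incubated 5 hr at 37 C, then exposed to compounds for 24 hr at 37 C in complete medium. Intracellular ATP was read by CellTiter-Glo luminescence, and AC50 was derived by Hill fitting of concentration-response data.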

[15] = Cell Viability - LYMP2-022 (AID 987); further: nearly all actives have a fitted effect of over 55% in size
Procedure, shortened: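 Human lymphoblastoid cells, 2500/well, preincubated 5 hr at 37 C, then exposed to compounds over a concentration range for 24 hr at 37 C in complete medium. Viability read as intracellular ATP by CellTiter-Glo luminescence after 30 min at room temperature; AC50 from Hill fits.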

[16] = Cell Viability - LYMP2-024 (AID 988); further: nearly all actives have a fitted effect of over 60% in size
Procedure, shortened: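 Human lymphoblastoid cells (2500/well) in complete medium were preincubated 5 hr at 37 C, then exposed to compounds for 24 hr at 37 C. Intracellular ATP was read by CellTiter-Glo luminescence; AC50 from Hill-equation fits of concentration-response data.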

[17] = Cell Viability - LYMP2-026 (AID 989); further: nearly all actives have a fitted effect of over 50% in size
Procedure, shortened: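 Human lymphoblastoid cells (2500/well) in complete medium were preincubated 5 hr at 37 C, then exposed to compounds for 24 hr at 37 C. Cellular ATP was read by CellTiter-Glo luminescence; AC50 from Hill-equation fits of concentration-response data.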

[18] = Cell Viability - LYMP1-002 - Assay at 24 hr (AID 993)
Procedure, shortened: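 Human lymphoblastoid LYMP1-002 cells, 2500/well in complete medium, were treated with compounds for 24 h at 37 C; intracellular ATP was read by CellTiter-Glo luminescence. AC50 values came from Hill-equation fits of qHTS concentration-response data.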

[19] = Cell Viability - LYMP1-002 - Assay at 40 hr (AID 994); further: nearly all actives have a fitted effect of over 60% in size
Procedure, shortened: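 Human lymphoblastoid cells, 2500/well in complete medium, were preincubated 5 hr at 37 C, then exposed to compounds for 40 hr at 37 C. Intracellular ATP was read by CellTiter-Glo luminescence after 30 min at room temperature; AC50 from Hill-equation fits.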

Measured: Potency

Cc1ncc[nH]1
inactive: [1] | [2] | [3] | [4] | [5] | [6] | [7] | [8] | [9] | [10] | [11] | [12] | [13] | [14] | [15] | [16] | [17] | [18] | [19]

Oc1ccc(/C=C/c2cc(O)cc(O)c2)cc1
inactive: [1] | [2] | [3] | [4] | [5] | [6] | [7] | [8] | [9] | [10] | [11] | [12] | [13] | [14] | [15] | [16] | [17] | [18]

CC(C)O
inactive: [1] | [2] | [3] | [4] | [5] | [6] | [7] | [8] | [9] | [10] | [11] | [12] | [13] | [14] | [15] | [16] | [17] | [18] | [19]

OCl
inactive: [1] | [2] | [3] | [4] | [5] | [6] | [7] | [8] | [9] | [10] | [11] | [12] | [13] | [14] | [15] | [16] | [17] | [18] | [19]

O=P(O)(O)O
inactive: [1] | [2] | [3] | [4] | [5] | [6] | [7] | [8] | [9] | [10] | [11] | [12] | [13] | [14] | [15] | [16] | [17] | [18] | [19]

ClC(Cl)Cl
inactive: [1] | [2] | [3] | [4] | [5] | [6] | [7] | [8] | [9] | [10] | [11] | [12] | [13] | [14] | [15] | [16] | [17] | [18] | [19]

CC(C)(C)CC(C)(C)c1ccc(OCCO)cc1
inactive: [1] | [2] | [3] | [5] | [6] | [7] | [8] | [9] | [10] | [11] | [12] | [13] | [14] | [15] | [16] | [17] | [18] | [19]

OCc1ccccc1
inactive: [1] | [2] | [3] | [4] | [5] | [6] | [7] | [8] | [9] | [10] | [11] | [12] | [13] | [14] | [15] | [16] | [17] | [18] | [19]

CC1=CCC2CC1C2(C)C (stereo not given)
inactive: [1] | [2] | [3] | [4] | [5] | [6] | [7] | [8] | [9] | [10] | [11] | [12] | [13] | [14] | [15] | [16] | [17] | [18] | [19]

NCCN
inactive: [1] | [2] | [3] | [4] | [5] | [6] | [7] | [8] | [9] | [10] | [11] | [12] | [13] | [14] | [15] | [16] | [17] | [18] | [19]

C[C@H](CCC(=O)O)[C@H]1CC[C@H]2[C@@H]3[C@H](O)C[C@@H]4C[C@H](O)CC[C@]4(C)[C@H]3C[C@H](O)[C@]12C
inactive: [1] | [2] | [3] | [4] | [5] | [6] | [7] | [8] | [9] | [10] | [11] | [12] | [13] | [14] | [15] | [16] | [17] | [18] | [19]

CC1=CC(=O)NS(=O)(=O)O1
inactive: [1] | [2] | [3] | [4] | [5] | [6] | [7] | [8] | [9] | [10] | [11] | [12] | [13] | [14] | [15] | [16] | [17] | [18] | [19]

OC[C@H]1O[C@@H]2O[C@H]3[C@H](O)[C@@H](O)[C@@H](O[C@H]4[C@H](O)[C@@H](O)[C@@H](O[C@H]5[C@H](O)[C@@H](O)[C@@H](O[C@H]6[C@H](O)[C@@H](O)[C@@H](O[C@H]7[C@H](O)[C@@H](O)[C@@H](O[C@H]1[C@H](O)[C@H]2O)O[C@@H]7CO)O[C@@H]6CO)O[C@@H]5CO)O[C@@H]4CO)O[C@@H]3CO
inactive: [1] | [2] | [3] | [4] | [5] | [6] | [7] | [8] | [9] | [10] | [11] | [12] | [13] | [14] | [15] | [16] | [17] | [18] | [19]
